# Compounds without any hit were thinned out: in the full panel of roughly 83,000, 20% have a hit.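 Compound tested at a single concentration for 48 hours in 96-well plates; a percent growth value below 10 was scored as active.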 A number with no mark means an inactive call. Activity calls are given as the source filed them.
# Experiments:
# Assay in all cases: NCI-60 one-dose screen, 48 h (100 = growth as untreated, 0 = no growth, -100 = all killed)
# Conditions in all cases: 10 µM
# [1] = system: HCT-15 colon
# [2] = system: HT29 colon
# [3] = system: SNB-75 CNS
# [4] = system: SNB-19 CNS
# [5] = system: U251 CNS
# [6] = system: PC-3 prostate
# [7] = system: SK-MEL-5 melanoma
# [8] = system: UACC-62 melanoma
# [9] = system: LOX IMVI melanoma
# [10] = system: SK-MEL-28 melanoma
Compound,growth [1],growth [2],growth [3],growth [4],growth [5],growth [6],growth [7],growth [8],growth [9],growth [10]
COc1ccc(-c2nnc(SC/C(=N\O)c3ccccc3)o2)cc1,97.5%,95%,106%,99.7%,103%,86.8%,97.1%,81%,95.1%,94.3%
CCCCCCCC/C=C/CCCCCCCCC1=NCCN1CCO,59.2%,19.7%,57.3%,92.8%,54.1%,46.2%,85.6%,90.5%,-7.51% (active),90.5%
CCCCCCN=C(N)CCCCCCCCCCC(N)=NCCCCCC,31.8%,14%,23.8%,18.4%,14.8%,23.8%,20%,40.9%,37.2%,55.8%
Cc1ccc2nc(-c3ccc(OCC(=O)N=Nc4c(O)[nH]c5ccccc45)cc3)[nH]c2c1,86.3%,41.2%,109%,50%,6.05% (active),7.33% (active),94.3%,96.5%,39%,102%
COc1cc(C2CC(=O)Nc3c2c(C)nn3-c2nc3ccccc3[nH]2)cc(OC)c1O (stereo not given),40.3%,57.9%,6.05% (active),44.1%,53.3%,68.1%,60.8%,67.2%,55.1%,13.2%
CCOC(=O)c1cc(-c2ccccc2)nc(N)n1,94.9%,119%,84.7%,92%,98.3%,96.6%,100%,99.9%,101%,111%
Nc1nc2c(ncn2C2OC3COP(=O)(O)OC4C(COP(=O)(O)OC2C3O)OC(n2cnc3c(N)ncnc32)C4O)c(=O)[nH]1 (stereo not given),106%,97.4%,104%,93.5%,110%,108%,106%,103%,90.2%,113%
COc1ccc(-c2n/c(=C\c3c(O)[nH]c4ccccc34)cc3c2=Nc2ccccc2-3)cc1,1.23% (active),-37.1% (active),66.1%,63.1%,-61.4% (active),43.3%,70%,87.3%,2.48% (active),-25.6% (active)
C[C@]12CC[C@H]3[C@@H](CCC4=CC(=O)CC[C@@]43C)[C@@H]1CC[C@@H]2c1csc(N)n1,46.5%,56.6%,92.5%,71.5%,56.9%,19.3%,9.04% (active),41.8%,59.3%,82.8%

# — PubChem BioAssay (NCI)
